This passage reports Potency results from PubChem BioAssay (Tox21).

Several values for one entry are separate records, joined by “and”; a condition that tells them apart may be missing. Equal entries are not always repeated. Inconclusive results are not listed. Where a call stands in place of a potency, no number is given. Activity calls are given as the source filed them. The call rests on the fitted dose curve.
Potency means the concentration at half of the fitted maximal effect.

The assay can be described thus: qHTS assay for small molecule agonists of the p53 signaling pathway - cell viability (AID 651633). Further: nearly all actives have a fitted effect of over 30% in size. To be noted: p53RE-bla HCT-116 viability, ATP luminescence, 16 h; series mostly up to 83.3 µM. The text has this:
National Center for Advancing Translational Sciences [NCATS]
NIH Chemical Genomics Center [NCGC]
U.S. Environmental Protection Agency [EPA]
National Institutes of Environmental Health Sciences [NIEHS]
National Toxicology Program [NTP]
U.S. Food and Drug Administration [FDA]
p53, a tumor suppressor protein, is activated following cellular insult, including DNA damage and other cellular stresses. The activation of p53 regulates cell fate by inducing DNA repair, cell cycle arrest, apoptosis, or cellular senescence. The activation of p53, therefore, is a good indicator of DNA damage and other cellular stresses. […] The activation of the reporter gene under culture conditions can be detected by fluorescence intensity. This cell line was used to screen the Tox21 compound library in a 1536-well plate format and to identify agonists that activate the p53 signaling pathway.
Tox21 Assay Protocol Summary:
The p53RE-bla cells were dispensed at 4,000 cells/5 ul/well in 1536-well black wall/clear bottom plates using a Multidrop dispenser. After the assay plates were incubated at a 37 C/5% CO2 incubator for 5 hours, 23 nL of compounds dissolved in DMSO, positive controls or DMSO only was transferred to the assay plate by a pin tool. The plates were incubated at 37 C for 16 hours. After 1 uL of LiveBLAzerTM B/G FRET substrate was added using a Flying Reagent Dispenser, the plates were incubated at room temperature for 2 hours, and fluorescence intensity was measured by an Envision plate reader.
For cell viability readout that measures cytotoxicity, 4 ul/well of CellTiter-Glo reagent was added into the assay plates using a Flying Reagent Dispenser. After 30 min incubation at room temperature, the luminescence intensity in the plates was measured using a ViewLux plate reader.
Background: In qHTS, concentration-response curves come from the screen itself.
As for `c1ccc2c(c1)-c1cccc3cccc-2c13`, the Potency entry is “inactive”. In the case of `CC(Oc1cc(Cl)c(Cl)cc1Cl)C(=O)O` (stereo not given) it was “inactive”; in that of `C[C@H]1O[C@H](OC2[C@@H](O)[C@@H](O)C(O)[C@H](O)[C@H]2O)[C@@H](N)C[C@@H]1N=C(N)C(=O)O` (stereo not given in full), “inactive”. Under `CCC1(CC)C(=O)NC(=O)NC1=O` stands “inactive”. As to `CCCC[N+]1(C)[C@@H]2CC(OC(=O)[C@H](CO)c3ccccc3)C[C@H]1[C@@H]1O[C@@H]12` (stereo not given in full), the Potency entry was “inactive”. Under `CCOC(=O)C1OC1(C)c1ccccc1` (stereo not given) stands “inactive”; under `CCOP(=S)(OCC)Oc1ccc(S(C)=O)cc1` (stereo not given), “inactive”. In the case of `CCCCC(CC)CO[N+](=O)[O-]` (stereo not given) it was “inactive”.

In the case of `C=CCN1C[C@H](C)N([C@H](c2ccc(C(=O)N(CC)CC)cc2)c2cccc(OC)c2)C[C@H]1C`, the Potency result was “inactive”. Turning to `CCC1CCC(=O)O1` (stereo not given), the Potency entry was “inactive”.

In the case of `C=CCOCC1CO1` (stereo not given), the Potency result is “inactive”. Under `O=C(O)CCCOc1ccc(Cl)cc1Cl` stands “inactive”; under `CN(C)c1ccc(N=O)cc1`, 21.8 µM (active).

For the molecule `Clc1ccccc1`, the Potency entry is “inactive”. For the molecule `CCCCCCCCCCCC[N+](C)(C)CCOc1ccccc1`, the Potency was 29.8 µM (active) and 21.7 µM (active).

In the case of `COC(=O)C1(O)c2ccccc2-c2ccccc21`, the Potency result is “inactive”.

With `O=C(O)c1cc(I)cc(I)c1I`, the Potency entry was “inactive”. Under `N#CC1(N=NC2(C#N)CCCCC2)CCCCC1` stands “inactive”.

For the molecule `CCC(C)Cl` (stereo not given), the Potency entry is “inactive”. Under `CCc1ccccc1N` stands “inactive”. In the case of `CCC[N+](CCC)(CCC)CCC` it was “inactive”; in that of `C=CCc1ccccc1O`, “inactive”.

As for `O=C(O)C(F)(F)C(F)(F)C(F)(F)C(F)(F)C(F)(F)C(F)(F)C(F)(F)C(F)(F)F`, the Potency is 61.1 µM (active).

Consider `CCOP(=S)(OCC)SCSc1cc(Cl)ccc1Cl`, for which the Potency entry is “inactive”. Under `CC[N+]1(C)CCCC(OC(=O)C(O)(c2ccccc2)c2ccccc2)C1` (stereo not given) stands “inactive”; under `CCc1cnc(C2=NC(C)(C(C)C)C(=O)N2)c(C(=O)O)c1` (stereo not given), “inactive”; under `Clc1ccc2ccccc2c1`, “inactive”.

As for `NNCCO`, the Potency result is “inactive”.

Turning to `Cc1ncc(C[n+]2csc(CCO)c2C)c(N)n1`, the Potency result is “inactive”. With `O=C([O-])c1ccccn1.O=C([O-])c1ccccn1.O=C([O-])c1ccccn1.[Cr+3]`, the Potency entry was “inactive”. In the case of `CC(C)(C)CC(C)(C)c1ccc(O)cc1` it was 29.8 µM (active) and 30.6 µM (active); in that of `CC(Cc1ccccc1)NCc1ccccc1Cl` (stereo not given), “inactive”. In the case of `CCCC(C)(COC(N)=O)COC(=O)NC(C)C` (stereo not given) it was “inactive”.

For `NCCc1cc(O)c(O)cc1O`, the Potency entry was “inactive”.

As for `CCCCCCCCCCCCCCCl`, the Potency entry is “inactive”. In the case of `C=CC(C)(CCC=C(C)C)OC(=O)c1ccccc1N` (stereo not given) it was “inactive”; in that of `CC(C)c1ccc(OP(=O)(Oc2ccc(C(C)C)cc2)Oc2ccc(C(C)C)cc2)cc1`, “inactive”.

Consider `CC(C)(C)c1ccc(CCOc2ncnc3ccccc23)cc1`, for which the Potency entry is “inactive”. In the case of `CCCCC#N` it was “inactive”. Under `C=CCOC(=O)C(C)(C)OC(=O)c1cc(-n2c(=O)cc(C(F)(F)F)n(C)c2=O)ccc1Cl` stands “inactive”.
